Sampled rows, rich in hits. Any-hit rate of the full collection: about 1.2%.
GSH bead fluor = compound fluorescence on glutathione beads, profiling panel, artefact control, biophysical, 488/530 nm, flow cytometry | 0.25% of 190,000 active | fluorescence (KMESF) at 10 µM | GSH beads flow cytometry, compound fluorescence 488/530 nm; active compounds read high; in the data active = fluorescence above about 89;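 note: glutathione beads carrying GST-tagged Bcl family fusion proteins plus one bare bead set; values are compound well signal with DMSO vehicle wells as background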
RGS16-Gao = modulators of RGS16 binding to Galphao, primary screen, biochemical, human proteins, multiplexed bead flow cytometry; bead-based flow cytometry RGS16-Galphao binding, fluorescence; actives lie on both sides; binding response (% of control), % at 10 µM; 0.38% of 220,000 active; AID 1441, 2008;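 note: Galphao activated by GDP with aluminum fluoride before binding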
Target sequence (O15492 whole entry, looked up): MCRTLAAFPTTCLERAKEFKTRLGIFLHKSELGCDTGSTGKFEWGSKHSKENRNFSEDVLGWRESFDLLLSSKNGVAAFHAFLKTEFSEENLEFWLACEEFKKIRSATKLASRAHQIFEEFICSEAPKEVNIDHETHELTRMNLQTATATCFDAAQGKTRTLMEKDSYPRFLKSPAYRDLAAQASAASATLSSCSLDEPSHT
Target sequence (P09471 whole entry, looked up): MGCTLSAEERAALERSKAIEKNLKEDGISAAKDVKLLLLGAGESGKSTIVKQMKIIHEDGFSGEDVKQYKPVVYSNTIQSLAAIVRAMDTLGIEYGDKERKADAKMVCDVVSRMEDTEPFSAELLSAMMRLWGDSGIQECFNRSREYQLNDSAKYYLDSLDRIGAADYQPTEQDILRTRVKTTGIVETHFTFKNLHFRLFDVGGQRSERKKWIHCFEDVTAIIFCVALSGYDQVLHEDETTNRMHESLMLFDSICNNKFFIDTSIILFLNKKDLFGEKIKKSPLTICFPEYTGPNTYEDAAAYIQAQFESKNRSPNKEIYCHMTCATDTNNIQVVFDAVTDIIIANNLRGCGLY
RGS4-Gao reg = modulators of RGS4 binding to Galphao, primary screen, biochemical, multiplexed bead flow cytometry; Guanine nucleotide-binding protein G(o) subunit alpha (Homo sapiens), P09471; actives lie on both sides; binding response (% of control), % at 10 µM; 0.33% of 220,000 active; AID 1415, 2008; in the data active = binding response below about 49% or above about 150%; inactive = in between;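 note: fluorescent Galphao activated with aluminum fluoride binding bead-coupled RGS4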
Target sequence (P09471 whole entry, looked up): as above
Avidin fluor = green autofluorescence of compounds with avidin beads – biophysical, 488/530 nm, flow cytometry, artefact control, profiling panel | compound fluorescence 488/530 nm; active compounds read high | 0.38% of 220,000 active | fluorescence (KMESF) at 10 µM; in the data active = fluorescence above about 47
RGS8-Gao reg = RGS8-Galphao binding modulators, primary screen, biochemical, multiplexed bead flow cytometry; Guanine nucleotide-binding protein G(o) subunit alpha (Homo sapiens), P09471; 0.34% of 220,000 active; response (percent of control binding), % at 10 µM; actives lie on both sides; in the data active = response below about 60% or above about 140%; inactive = in between;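 note: Galphao activated as the GDP aluminium fluoride complex binding bead-coupled RGS8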
RGS7-Gao reg = RGS7-Galphao binding modulators, primary screen, biochemical, multiplexed bead flow cytometry; Guanine nucleotide-binding protein G(o) subunit alpha (Homo sapiens), P09471; actives lie on both sides; binding response (% of control), % at 10 µM; 0.35% of 220,000 active; in the data active = binding response below about 49% or above about 150%; inconclusive = no clear call, values can overlap the other calls; inactive = in between;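 note: fluorescent Galphao held in activated GDP-AlF4 state binding bead-coupled RGS7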
RGS-Gao = modulators of RGS–Galpha-o binding, primary screen, biochemical, multiplexed beads, flow cytometry, RGS4/7/8/16/19; shares compounds with RGS16-Gao; multiplexed bead flow cytometry; RGS4–Galpha-o binding response, % at 10 µM; 99% of 1,600 active;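 note: fluorescently labeled Galpha-o bound to GDP with aluminium fluoride binding biotinylated RGS beads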
Avidin counter = disruption of biotin probe capture by avidin, counter-screen for RGS protein interaction modulators, biochemical, flow cytometry, bead-based | inhibition, % at 10 µM | 1,700 tested, under 10 active | streptavidin beads, fluorescein-biotin binding | shares compounds with RGS16-Gao;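 active = inhibition above 50%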;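 note: median green fluorescence of gated singlet beads compared with DMSO control wells; 0% = DMSO wells and 100% = complete loss of bead fluorescence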
RGS8-Gao confirm = RGS8-Galphao binding modulators, confirmation, biochemical, multiplexed bead flow cytometry, single concentration | shares compounds with RGS16-Gao | bead-based flow cytometry RGS8-Galphao binding, fluorescence; actives lie on both sides | 3% of 1,700 active | binding response (% of control), % at 10 µM; in the data active = binding response below about 72% or above about 130%; inactive = in between;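 note: Galphao activated as GDP AlF4 complex before binding bead RGS8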
RGS7-Gao confirm = RGS7-Galphao binding modulators, confirmation, biochemical, multiplexed bead flow cytometry, single concentration; shares compounds with RGS16-Gao; bead-based flow cytometry RGS7-Galphao binding; actives lie on both sides; response (percent of control binding), % at 10 µM; 7.8% of 1,700 active; AID 1837, 2009; in the data active = response below about 75% or above about 130%; inactive = in between;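 note: fluorescent Galphao activated with GDP and aluminum fluoride binding bead-coupled RGS7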
RGS16-Gao conf = modulators of RGS16-Galphao protein binding, confirmation, biochemical, single concentration, multiplexed bead flow cytometry; response (% of control binding), % at 10 µM; 4% of 1,700 active; bead-based flow cytometry; actives lie on both sides; shares compounds with RGS16-Gao; in the data active = response below about 74% or above about 130%; inactive = in between;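 note: Galphao activated as the GDP aluminium fluoride complex binding bead-coupled RGS16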
RGS4-Gao confirm = modulators of RGS4-Galphao protein binding, confirmation, biochemical, single concentration, multiplexed bead flow cytometry; shares compounds with RGS16-Gao; 4% of 1,700 active; actives lie on both sides; binding response (% of control), % at 10 µM; in the data active = binding response below about 74% or above about 130%; inactive = in between
RGS19-Gao single = regulators of RGS19-Galphao binding, confirmation, biochemical, single point, multiplexed bead flow cytometry; shares compounds with RGS16-Gao; response (percent of control binding), % at 10 µM; bead-based flow cytometry RGS19-Galphao binding; actives lie on both sides; 5% of 1,700 active; in the data active = response below about 50% or above about 160%; inactive = in between;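 note: 100% = no compound control and 0% = blank background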
The depositor's hits bear a star; [ ] = another dose, or the depositor's remark. Unless noted, the rule behind the calls is not given here.

What do the screens show for `CC(=O)N1CCc2cc(S(=O)(=O)NC(Cc3ccccc3)C(=O)Nc3cc(C)ccn3)ccc21` (stereo not given)?
GSH bead fluor: 34; RGS16-Gao: 940; RGS4-Gao reg: 129; Avidin fluor: 5; RGS8-Gao reg: 153*[activator]; RGS7-Gao reg: 118; RGS-Gao: 129*; Avidin counter: inactive; RGS8-Gao confirm: 100; RGS7-Gao confirm: 101; RGS16-Gao conf: 102; RGS4-Gao confirm: 102; RGS19-Gao single: 105

Results for Cc1nnc(SCC(=O)NC2CC2)n1CC1CCCO1 (stereo not given) ?
GSH bead fluor: 19; RGS16-Gao: 106; RGS4-Gao reg: 105; Avidin fluor: 9; RGS8-Gao reg: 102; RGS7-Gao reg: 107

Results for CCN(CC)CC(=O)Nc1ccc(-c2ccc(NC(=O)CN(CC)CC)c(OC)c2)cc1OC ?
GSH bead fluor: 16; RGS16-Gao: 97; RGS4-Gao reg: 100; Avidin fluor: 9; RGS8-Gao reg: 101; RGS7-Gao reg: inconclusive

How did Cc1cccc(-c2ncc(CN3CCCC(CO)(Cc4ccccc4C)C3)cn2)c1 (stereo not given) do in these assays?
GSH bead fluor: 9; RGS16-Gao: 102; RGS4-Gao reg: 101; Avidin fluor: 2; RGS8-Gao reg: 103; RGS7-Gao reg: 105

What do the screens show for `Cc1nc2ccccc2cc1C(=O)Nc1ccccc1Cl`?
GSH bead fluor: 14; RGS16-Gao: 150; RGS4-Gao reg: 148; Avidin fluor: 12; RGS8-Gao reg: 140; RGS7-Gao reg: 157*[activator]; RGS-Gao: 148*; Avidin counter: 0; RGS8-Gao confirm: 101; RGS7-Gao confirm: 104; RGS16-Gao conf: 100; RGS4-Gao confirm: 102; RGS19-Gao single: 100

Results for O=C(O)c1cc(S(=O)(=O)N2CCOCC2)ccc1N1CCOCC1 ?
GSH bead fluor: 17; RGS16-Gao: 99; RGS4-Gao reg: 99; Avidin fluor: 10; RGS8-Gao reg: 101; RGS7-Gao reg: 101

What do the screens show for `CCNC(=S)NNC(=O)c1cc(-c2ccc(OC)cc2)nc2ccccc12`?
GSH bead fluor: 15; RGS16-Gao: 105; RGS4-Gao reg: 104; Avidin fluor: 5; RGS8-Gao reg: 103; RGS7-Gao reg: 104

What do the screens show for `Cc1cc(C)cc(Nc2cnn(C34CC5CC(CC(CC(=O)O)(C5)C3)C4)c(=O)c2Cl)c1`?
GSH bead fluor: 33; RGS4-Gao reg: 91; Avidin counter: 2; RGS8-Gao confirm: 103; RGS7-Gao confirm: 105; RGS16-Gao conf: 102; RGS4-Gao confirm: 102; RGS19-Gao single: 100

What do the screens show for `Cc1cc(C(=O)CSc2nnc(-c3ccccc3)n2Cc2ccc3c(c2)OCO3)c(C)n1C`?
GSH bead fluor: 29; RGS16-Gao: 89; RGS4-Gao reg: 99; Avidin fluor: 7; RGS8-Gao reg: 98; RGS7-Gao reg: 99

What do the screens show for `Cc1ccc(C)c(OCC(=O)O/N=C(\N)c2cccc([N+](=O)[O-])c2)c1`?
RGS16-Gao: 100; RGS4-Gao reg: 101; Avidin fluor: 9; RGS8-Gao reg: 100; RGS7-Gao reg: inconclusive

How did CC(=O)OCC(=O)NCc1ccc2c(c1)OCO2 do in these assays?
GSH bead fluor: 46; RGS16-Gao: 110; RGS4-Gao reg: 105; Avidin fluor: 8; RGS8-Gao reg: 103; RGS7-Gao reg: 106

How did CCOC(=O)CN1C(c2ccc(O)cc2)Nc2ccc(Br)cc2C1c1ccccc1 (stereo not given) do in these assays?
GSH bead fluor: 5; RGS16-Gao: 14*; RGS4-Gao reg: 85; Avidin fluor: 2; RGS8-Gao reg: 62; RGS7-Gao reg: 96; RGS-Gao: 85*; Avidin counter: 0; RGS8-Gao confirm: 101; RGS7-Gao confirm: 95; RGS16-Gao conf: 96; RGS4-Gao confirm: 97; RGS19-Gao single: 129

What do the screens show for `O=C(C1CCC(C(=O)N2CCCCC2)CC1)N1CCCCC1` (stereo not given)?
GSH bead fluor: 32; RGS16-Gao: 103; RGS4-Gao reg: 99; Avidin fluor: 16; RGS8-Gao reg: 102; RGS7-Gao reg: 101

How did CCCc1nc2c([nH]1)c(=O)n(C)c(=O)n2C do in these assays?
RGS16-Gao: 102; RGS4-Gao reg: 101; Avidin fluor: 7; RGS8-Gao reg: 102; RGS7-Gao reg: inconclusive

What do the screens show for `CCc1nnc(NC(=O)c2cccc(S(=O)(=O)N3CCN(c4ccccc4)CC3)c2)s1`?
GSH bead fluor: 27; RGS16-Gao: 145; RGS4-Gao reg: 140; Avidin fluor: 5; RGS8-Gao reg: 127; RGS7-Gao reg: 150*[activator]; RGS-Gao: 140*; Avidin counter: 0; RGS8-Gao confirm: 103; RGS7-Gao confirm: 102; RGS16-Gao conf: 103; RGS4-Gao confirm: 105; RGS19-Gao single: 108
